Source: PubChem BioAssay (NCI)
This is part of a sample that, as a whole, favours compounds with a hit. Of some 83,000 tested, about 20% had one in any assay.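 In brief: 96-well plates, 48 h treatment, single concentration, percent growth endpoint.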 Activity calls are given as the source filed them. How the source made its calls: active means growth percent below 10; inactive means the rest.

What was measured:
Experiment in all cases: NCI-60 one-dose screen, 48 h (100 = growth as untreated, 0 = no growth, -100 = all killed)
Conditions in all cases: 10 µM unless noted
[1] = system: SR leukemia
[2] = system: RPMI-8226 leukemia
[3] = system: OVCAR-8 ovarian
[4] = system: OVCAR-5 ovarian
[5] = system: OVCAR-4 ovarian
[6] = system: SK-OV-3 ovarian
[7] = system: IGROV1 ovarian
[8] = system: OVCAR-3 ovarian
[9] = system: HS 578T breast
[10] = system: NCI/ADR-RES ovarian
[11] = system: T-47D breast
[12] = system: BT-549 breast
[13] = system: MDA-MB-435 melanoma
[14] = system: SW-620 colon
[15] = system: MCF7 breast
[16] = system: HCT-116 colon
[17] = system: HCC-2998 colon
[18] = system: KM12 colon

SMILES	growth [1]	growth [2]	growth [3]	growth [4]	growth [5]	growth [6]	growth [7]	growth [8]	growth [9]	growth [10]	growth [11]	growth [12]	growth [13]	growth [14]	growth [15]	growth [16]	growth [17]	growth [18]
Cc1cc(C(=O)Nc2cc(Nc3ncccc3-c3ncnc4nc[nH]c34)ccc2F)cc(C(C)(C)C#N)c1	32.1% (inactive)	24% (inactive)	39.9% (inactive)	30.3% (inactive)	53.2% (inactive)	87% (inactive)	3.72% (active)	52.1% (inactive)	44.6% (inactive)	49.9% (inactive)	47% (inactive)	54.5% (inactive)	33.2% (inactive)	34.3% (inactive)	62.4% (inactive)	14.1% (inactive)	35.3% (inactive)	35.9% (inactive)
COc1cc(C(=O)/C=C/c2c(-c3cccs3)nc3sc(C)cn23)cc(OC)c1OC	4.77% (active)	2.15% (active)	0.3% (active)	56.9% (inactive)	14.3% (inactive)	12.4% (inactive)	9.6% (active)	-8.57% (active)	-16.2% (active)	-35.4% (active)	3.31% (active)	-0.944% (active)	-15.1% (active)	6.94% (active)	1.13% (active)	2.71% (active)	20.2% (inactive)	-8.4% (active)
COc1cccc(NC(=O)c2sc3nc(C)c(C(=O)c4ccccc4)cc3c2N)c1	45.4% (inactive)	94.5% (inactive)	98.8% (inactive)	97.5% (inactive)	87.9% (inactive)	41% (inactive)	91.7% (inactive)	92.9% (inactive)	72.9% (inactive)	98.1% (inactive)	88.6% (inactive)	91.8% (inactive)	29.9% (inactive)	91.4% (inactive)	69.5% (inactive)	95.9% (inactive)	109% (inactive)	88% (inactive)
c1ccc(-c2cn3nc(-c4c[nH]c5ccccc45)sc3n2)cc1	21.7% (inactive)	91.8% (inactive)	93.3% (inactive)	74.2% (inactive)	70.4% (inactive)	80.4% (inactive)	56.5% (inactive)	86.1% (inactive)	84.5% (inactive)	84.3% (inactive)	62.6% (inactive)	91.3% (inactive)	26.5% (inactive)	73.5% (inactive)	59.1% (inactive)	84.2% (inactive)	89.6% (inactive)	58.3% (inactive)
C[C@H]1c2ccccc2CN1CCCOc1cc2c(cc1OCC1CC1)C1(CCCC1)C(N)=N2	13.8% (inactive)	17.6% (inactive)	65.9% (inactive)	70.5% (inactive)	48.8% (inactive)	90.2% (inactive)	54.8% (inactive)	76.9% (inactive)	56% (inactive)	68% (inactive)	0.245% (active)	78% (inactive)	36.4% (inactive)	15% (inactive)	22.5% (inactive)	7.48% (active)	-55.3% (active)	49.6% (inactive)
CC(=O)O[C@H]1CC[C@@]2(C)C(=CC[C@@H]3[C@@H]2CC[C@]2(C)C(Cl)=C(c4nc5ccc(Cl)cn5c4NC(C)(C)C)C[C@@H]32)C1	93% (inactive)	93.9% (inactive)	96.9% (inactive)	91.5% (inactive)	90.3% (inactive)	105% (inactive)	87.9% (inactive)	100% (inactive)	85.6% (inactive)	95.4% (inactive)	94.4% (inactive)	105% (inactive)	93.8% (inactive)	98.3% (inactive)	91.9% (inactive)	86.6% (inactive)	112% (inactive)	94.5% (inactive)
CN1CCN(Cc2ccc(NC(=O)c3cc(C#Cc4cnc(N)c5ncccc45)n(C)n3)cc2C(F)(F)F)CC1	2.23% (active)	69.2% (inactive)	69.4% (inactive)	140% (inactive)	114% (inactive)	111% (inactive)	113% (inactive)	119% (inactive)	25% (inactive)	96% (inactive)	101% (inactive)	117% (inactive)	102% (inactive)	88.1% (inactive)	39.7% (inactive)	96.1% (inactive)	128% (inactive)	87.8% (inactive)
COc1ccc(C(=O)/C=C/c2ccc(C)cc2)cc1S(N)(=O)=O	5.31% (active)	35.8% (inactive)	29.3% (inactive)	77% (inactive)	84.1% (inactive)	114% (inactive)	28% (inactive)	39.2% (inactive)	84.9% (inactive)	51.7% (inactive)	94.1% (inactive)	64.1% (inactive)	88.3% (inactive)	21.9% (inactive)	22% (inactive)	9.96% (active)	99% (inactive)	44.3% (inactive)
COc1cc(C(=O)c2c(-c3ccccc3)oc3ccccc23)cc(OC)c1O	13.7% (inactive)	24.7% (inactive)	34.6% (inactive)	99.8% (inactive)	56.3% (inactive)	51.2% (inactive)	41.1% (inactive)	2.25% (active)	-3.45% (active)	21.8% (inactive)	28.7% (inactive)	47.4% (inactive)	-30.9% (active)	14.6% (inactive)	21.8% (inactive)	30.7% (inactive)	78.4% (inactive)	27.7% (inactive)
Cc1ccc(-c2nnc(SCc3nc(N)nc(Nc4ccccc4F)n3)n2-c2ccccc2)cc1	92.4% (inactive)	83.7% (inactive)	88% (inactive)	95.9% (inactive)	86.7% (inactive)	102% (inactive)	81.4% (inactive)	102% (inactive)	87.1% (inactive)	98.2% (inactive)	85% (inactive)	97.9% (inactive)	99.6% (inactive)	93.6% (inactive)	94.9% (inactive)	98.4% (inactive)	126% (inactive)	101% (inactive)
CC/C(=C(/c1ccc(Cl)cc1)c1ccc(OCCCN(C)C)cc1)c1ccc(OC)cc1	-40.6% (active)	-41.3% (active)	74.3% (inactive)	73.5% (inactive)	86.6% (inactive)	102% (inactive)	63.4% (inactive)	68.8% (inactive)	84.8% (inactive)	82.9% (inactive)	51.1% (inactive)	86.1% (inactive)	64.7% (inactive)	4.55% (active)	9.13% (active)	46.6% (inactive)	16.8% (inactive)	31.7% (inactive)
C=C(CNCCc1ccc(O)cc1)[C@@H]1CC[C@]2(CO)CC[C@]3(C)[C@H](CC[C@@H]4[C@@]5(C)CCC(N)C(C)(C)[C@@H]5CC[C@]43C)[C@@H]12 (stereo partly drawn)	-43.9% (active)	-46.5% (active)	-56.8% (active)	11.4% (inactive)	-16.2% (active)	-6.7% (active)	-57.3% (active)	-53.5% (active)	-66% (active)	60.4% (inactive)	-65.7% (active)	59.7% (inactive)	-90.5% (active)	-81.6% (active)	-72.3% (active)	-65.9% (active)	-89.5% (active)	-60.6% (active)
c1ccc2[nH]c(-c3ccc(-c4nccc5c4[nH]c4ccccc45)cc3)nc2c1	-4.29% (active)	61.1% (inactive)	16.5% (inactive)	129% (inactive)	23% (inactive)	104% (inactive)	94.5% (inactive)	-24.2% (active)	73.7% (inactive)	62.6% (inactive)	34.4% (inactive)	73.7% (inactive)	59.7% (inactive)	68.5% (inactive)	30.4% (inactive)	16.3% (inactive)	74% (inactive)	76.6% (inactive)
CNC(=O)c1cc(Oc2cccc3nc(NC(=O)Nc4ccc(F)cc4F)ccc23)ccn1	18% (inactive)	30.4% (inactive)	13.9% (inactive)	70.3% (inactive)	-63.4% (active)	35.3% (inactive)	35% (inactive)	0.213% (active)	5.37% (active)	22.5% (inactive)	21% (inactive)	45.5% (inactive)	32.6% (inactive)	59.7% (inactive)	37.8% (inactive)	-33.1% (active)	70.2% (inactive)	57.7% (inactive)
O=C1C(Nc2ccc(Br)cc2)=C(I)C(=O)c2ncccc21	4.58% (active)	6.59% (active)	2.71% (active)	73.5% (inactive)	-95.6% (active)	83.9% (inactive)	-56.7% (active)	-85.3% (active)	40.7% (inactive)	1.39% (active)	-41.3% (active)	63.9% (inactive)	-79% (active)	-24.6% (active)	-35.4% (active)	-36.2% (active)	87.3% (inactive)	49.9% (inactive)
COC(=O)c1cc(-c2ccc(OC)c(OC)c2)[nH]c1N/N=C/c1c(Cl)cccc1Cl	12.1% (inactive)	24.1% (inactive)	41.1% (inactive)	49.4% (inactive)	69.3% (inactive)	42.2% (inactive)	42.4% (inactive)	-19.2% (active)	14.3% (inactive)	26.8% (inactive)	40.9% (inactive)	37.7% (inactive)	-18.3% (active)	21.3% (inactive)	14.6% (inactive)	14.5% (inactive)	53.2% (inactive)	28.7% (inactive)
